# Laboratory results published in PubChem BioAssay.
# Assay: basal MM1S mitochondrial membrane potential changes, profiling panel, cell-based, JC-1 fluorescence, 24 h, 100 nL compound (AID 1170); further: test concentration not given here
# Conditions: higher = more signal
row,Compound,z-score
1,CCCCC(=C=CC[C@@H](O)c1cccc(OCCO)c1)CCO,-1.09
2,C=CCOC(=O)[C@@H]1[C@H]2C(=O)O[C@H](c3ccccc3)[C@H](c3ccccc3)N2[C@H](c2ccc(OCCOC(=O)[C@H]3C[C@H]4C(=O)NCC(=O)N4[C@H]3c3ccc(O)cc3)cc2)[C@@]12C(=O)Nc1ccc(I)cc12,-1
3,CN1C=C(C(=O)OCCS(C)(=O)=O)C(C(=O)OCCS(C)(=O)=O)=CC(CCCO)=CC1c1ccc(CN2CCCC2)cc1 (stereo unspecified),-0.394
4,COCCOC(=O)N1C(=O)[C@@]2(c3cc(C#CC4(O)CCCCCC4)ccc31)[C@H](C(=O)N1CCc3cc(OC)c(OC)cc3C1)[C@H]1C(=O)O[C@H](c3ccccc3)[C@H](c3ccccc3)N1[C@@H]2c1ccc(O)cc1,0.318
5,O=C1O[C@@H](c2ccccc2)[C@@H](c2ccccc2)N2[C@@H](c3ccc(OCCO)cc3)[C@]3(C(=O)Nc4ccc(C#CCCO)cc43)[C@@H](C(=O)Nc3nc4ccccc4s3)[C@H]12,-1.49
6,COCCCNC(=O)[C@@H]1c2ccccc2C(=O)N(C2CCCCC2)[C@H]1c1ccc(CO)cc1,-1.17
7,C=CC[C@]1(C(=O)NCc2ccccc2)COC(c2ccc(OCCCO)cc2)=N1,-0.107
8,CN(C)CCCNC(=O)[C@@]1(Cc2ccccc2I)c2ccccc2C(=O)N(Cc2ccccc2)[C@H]1c1ccc(CO)cc1,-1.54
9,COc1cccc(OC)c1C(=O)O[C@H]1[C@@H]2OC(=O)[C@H](Cc3cccc(Br)c3)C/C=C/C[C@@H](Cc3cccc(Br)c3)C(=O)O[C@H]2[C@@H](OC)O[C@@H]1CO,-0.211
10,[N-]=[N+]=NCc1ccccc1C[C@]1(C(=O)NCc2ccccc2)N=C(c2ccc(OCCCO)cc2)O[C@H]1c1ccccc1CN=[N+]=[N-],-0.214
11,COCCOC(=O)N1C(=O)[C@@]2(c3cc(C#Cc4ccc(OC)cc4)ccc31)[C@H](c1ccc(OCCO)cc1)N1[C@H](c3ccccc3)[C@H](c3ccccc3)OC(=O)[C@H]1[C@@H]2C(=O)N1CCCCCCC1,-1
12,Cc1ccc(S[C@]2(C(=O)NC3CC3)CC(=O)N(Cc3cc(C(F)(F)F)cc(C(F)(F)F)c3)[C@@H]2c2ccc(CO)cc2I)cc1,-2.03
13,CC1(C)OC[C@@]23C=C(Br)[C@@H](C[C@H]12)[C@@]1(CO1)C3=O,-0.151
14,CCOC(=O)C1=CC[C@@H](c2ccccc2)N(S(=O)(=O)c2ccc(C)cc2)[C@H]1C#N,-2.33
15,COc1ccccc1CN1C(=O)c2ccccc2[C@](Cc2ccccc2I)(C(=O)NCCCN(C)C)[C@@H]1c1ccc(CO)cc1,-2.23
16,CCCC=C(CCC)[C@@H](NC(=O)c1ccco1)c1ccc(C(=O)OC)cc1,-2.86
17,CC(C)(C)OC(=O)CC[C@]1(C(N)=O)N=C(c2ccc(OCCCO)cc2)O[C@H]1c1ccccc1CN=[N+]=[N-],0.0608
18,COc1ccc(NN2C(C(O)c3cc(C(F)(F)F)cc(C(F)(F)F)c3)C=CC3C(=O)N(C4CCCCC4)C(=O)C32)cc1 (stereo unspecified),-1.14

row,Compound,z-score
1,COc1ccc(CCNC(=O)[C@@]2(C)c3ccccc3C(=O)N(Cc3cc(C(F)(F)F)cc(C(F)(F)F)c3)[C@H]2c2ccc(CO)cc2)cc1,0.783
2,CC(C)C(=C=CC[C@@H](O)c1ccc(OCCO)cc1)CCO,-1.11
3,C=CCC(OC(C)=O)[C@@H]1[C@@H](N(Cc2cc3ccccc3o2)C(=O)c2ccc(-c3ccccc3)cc2)c2cc(OCCCO)ccc2N1C(=O)c1ccc2ccccc2n1 (stereo partly specified),1.32
4,CC(C)c1ccc(NN2C(C(O)C(C)C)C=CC3C(=O)N(c4ccccc4)C(=O)C32)cc1 (stereo unspecified),0.54
5,CCCC[C@H]1OB(O)C[C@H]2C1=C(COC)C[C@H]1C(=O)C=CC(=O)[C@H]12,-0.898
6,COc1ccc([Si](C)(C)[C@H]2[C@H](CCn3cc([C@H](O)c4ccccc4)nn3)O[C@@]3(C(=O)N(c4ccccc4)c4ccccc43)[C@@H]2C)cc1,-0.794
7,N#Cc1ccc(C(O)C2C=CC3C(=O)NC(=O)C3N2Nc2ccccn2)cc1 (stereo unspecified),-0.839
8,O=C1C2C=CC(C(O)c3cccs3)N(Nc3ccccc3)C2C(=O)N1c1ccccc1 (stereo unspecified),-0.542
9,CC(C)=CCN(C(=O)C#Cc1ccccc1)[C@H](CO)c1ccccc1,-2.54
10,CCCC[C@@H]1C[C@H]1[C@@H](NC(=O)Cc1ccccc1)c1ccc(Cl)cc1,-2.89
11,O=C1C2C=CC(C(O)c3ccc([N+](=O)[O-])cc3)N(Nc3ccccc3)C2C(=O)N1c1ccccc1 (stereo unspecified),-1.55
12,O=C1C2C=CC(C(O)C(c3ccccc3)c3ccccc3)N(Nc3ccccc3)C2C(=O)N1c1ccccc1 (stereo unspecified),-0.401
13,CC(C)CNC(=O)[C@@]1(C)c2ccccc2C(=O)N(Cc2cc(F)cc(C(F)(F)F)c2)[C@H]1c1ccc(CO)cc1,0.0607
14,Cc1c(NC(=O)/C(C#N)=C/c2ccc(Cl)cc2)c(=O)n(-c2ccccc2)n1C,-0.512
15,CN1C(=O)[C@]2(CCS(=O)(=O)c3ccccc3)N=C(c3ccc(OCCCO)cc3)O[C@@H]2c2ccccc21,0.48
16,COc1cccc(C[C@H]2C[C@@H](CO[Si](C(C)C)(C(C)C)C(C)C)N3C(=O)[C@@]4(C(C)=O)O[C@@]23[C@@H]2C(=O)N(C)C(=O)[C@@H]24)c1,-0.661
17,CC(=O)n1cc(C(O)C2C=CC3C(=O)N(c4ccccc4)C(=O)C3N2Nc2ccccc2F)c2ccccc21 (stereo unspecified),-1.41
18,CC=CC(O)C1C=CC2C(=O)N(C)C(=O)C2N1NC(=O)OC(C)(C)C (stereo unspecified),0.163
